Results published in PubChem BioAssay (Tox21).
Results filed as inconclusive are left out. Activity calls are given as the source filed them. Unless noted, calls follow the shape of the dose curve; as a rule, active = well fitted curve in the direction sought with a large enough effect in the repeat runs; inconclusive = weak or mixed curves; inactive = no such curve, though single readings can be large; an effect the other way counts as inactive or inconclusive.

Key:
[1] = target: Acetylcholinesterase (Homo sapiens) (UniProt P22303); test: Acetylcholinesterase (AChE) small molecule antagonists: enzyme-based qHTS assay with human liver microsomes (AID 1347399; calls by dose curve; also: nearly all actives have a fitted effect of over 60% in size); conditions: Potency: qHTS inhibition; outcome: qHTS inhibition
Summary of the method: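 Recombinant human AChE (50 mU/mL in the enzyme mix) and human liver microsomes (0.25 mg/mL final) were preincubated with compound and NADPH (0.25 mg/mL final) for 30 min at 37 C. Acetylthiocholine/DTNB was then added; thiocholine was read colorimetrically after 10 min at room temperature.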

[2] = target: Acetylcholinesterase (Homo sapiens) (UniProt P22303); test: Acetylcholinesterase (AChE) small molecule antagonists: fluorescence cell-based qHTS assay (AID 1347398; calls by dose curve; also: nearly all actives have a fitted effect of over 50% in size); conditions: Potency: AChE activity; outcome: AChE activity
Summary of the method: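 SH-SY5Y, 2,000 cells/well, attached overnight; cmpd 30 min 37 C; acetylthiocholine/Thiolite Green cocktail 40 min RT; fluorescence Ex/Em 490/520 nm.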

[3] = qHTS assay for small molecule agonists of the p53 signaling pathway (AID 651631; calls by dose curve; also: nearly all actives have a fitted effect of over 15% in size)
Summary of the method: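 Readout was fluorescence from the LiveBLAzer FRET substrate, applied for 2 h at room temperature after 16 h compound exposure at 37 °C. Cells were the p53RE-bla HCT-116 line, with beta-lactamase driven by p53 response elements.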

[4] = qHTS assay for small molecules that induce genotoxicity in human embryonic kidney cells expressing luciferase-tagged ATAD5 (AID 651632); also: nearly all actives have a fitted effect of over 15% in size
Summary of the method: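 Test compounds were delivered by pin tool onto HEK293T reporter cells (2,000/well) expressing ATAD5 fused to luciferase. After 16 hr at 37C, 5% CO2, Amplite was added for 30 min at room temperature and luminescence was measured.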

[5] = qHTS assay for small molecule agonists of the p53 signaling pathway - cell viability (AID 651633; calls by dose curve; also: series mostly up to about 83 µM; nearly all actives have a fitted effect of over 30% in size)
Summary of the method: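 p53RE-bla cells were treated with compound for 16 hours at 37 C. Cytotoxicity was then measured as CellTiter-Glo luminescence after 30 min at room temperature.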

[6] = qHTS assay for small molecules that induce genotoxicity in human embryonic kidney cells expressing luciferase-tagged ATAD5 - cell viability (AID 651634; calls by dose curve; also: nearly all actives have a fitted effect of over 25% in size)
Summary of the method: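 Quantitative high-throughput format. HEK293T cells expressing ATAD5 fused to luciferase were plated at 2,000 cells/well and treated 15.5 hr with compound versus DMSO. Viability was determined by fluorescent live-cell protease substrate, 30 min at 37C.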

[7] = qHTS assay for small molecule disruptors of the mitochondrial membrane potential - cell viability (AID 720634; calls by dose curve;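 also: human HepG2 liver cancer cells; series mostly up to about 83 µM; nearly all actives have a fitted effect of over 20% in size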)
Summary of the method: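 Same-well counter-screen: following the MMP dye addition, CellTiter-Glo was added to 1 hr compound-treated HepG2 cells and luminescence read after 30 min at room temperature.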

[8] = qHTS assay for small molecule disruptors of the mitochondrial membrane potential (AID 720635)
Summary of the method: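 HepG2 cells exposed to compound 1 hr at 37C, then Mito-MPS dye 30 min. Ratio read of aggregate (540/590 nm) versus monomer (490/535 nm) fluorescence.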

[9] = qHTS assay to test for compound auto fluorescence at 590 nm (red) in HepG2 cells (AID 720674)
Summary of the method: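 Fluorescence at 590 nm emission following 540 nm excitation was recorded from HepG2 wells one hour after compound transfer, with DMSO-only wells as vehicle and Rose Bengal sodium equivalency as the scale.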

[10] = qHTS assay to test for compound auto fluorescence at 535 nm (green) in HepG2 cells (AID 720675)
[11] = qHTS assay to test for compound auto fluorescence at 460 nm (blue) in HEK293 cells (AID 720678)
Summary of the method: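 Blue-channel (Ex/Em 405/460 nm) intensity measured in HEK293 cultures after overnight compound exposure at 37C; signal expressed relative to triamterene. Cells plated 2,000 per well in 10% dialyzed FBS medium and allowed 4-5 hr to attach.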

[12] = qHTS assay to test for compound auto fluorescence at 590 nm (red) in HEK293 cells (AID 720679)
Summary of the method: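 Red-channel autofluorescence (Ex/Em 540/590 nm; Rose Bengal sodium reference) was measured after overnight 37C, 5% CO2 exposure of attached HEK293 cells, 2,000 per well in medium with 10% dialyzed FBS.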

[13] = qHTS assay to test for compound auto fluorescence at 535 nm (green) in HEK293 cells (AID 720680)
[14] = qHTS assay to test for compound auto fluorescence at 535 nm (green) in HEK293 cell free culture (AID 720682)
Summary of the method: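 Compounds were pin-transferred into cell-free DMEM with 10% FBS, and green fluorescence was read at excitation 485 nm and emission 535 nm. Intensities were expressed as fluorescein-equivalent values.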

[15] = qHTS assay to test for compound auto fluorescence at 590 nm (red) in HEK293 cell free culture (AID 720683)
Summary of the method: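 Cell-free wells of DMEM with 10% FBS received compound, and intrinsic fluorescence was read at excitation/emission 540/590 nm. Values expressed as equivalence to Rose Bengal sodium.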

[16] = qHTS assay to test for compound auto fluorescence at 590 nm (red) in HepG2 cell free culture (AID 720684)
Summary of the method: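 Rose Bengal sodium served as the reference for red signal. Test compounds were dispensed into serum-containing MEM (10% FBS) without cells, and plates were read at 540/590 nm.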

[17] = qHTS assay to test for compound auto fluorescence at 460 nm (blue) in HepG2 cell free culture (AID 720685)
Summary of the method: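 Cell-free plates of MEM plus 10% FBS received 23 nL compound or DMSO vehicle; blue-channel (405/460 nm) intensity scored against triamterene as reference fluorophore.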

[18] = qHTS assay to test for compound auto fluorescence at 535 nm (green) in HepG2 cell free culture (AID 720686)
[19] = qHTS assay to test for compound auto fluorescence at 460 nm (blue) in HepG2 cells (AID 720687)
Summary of the method: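 HepG2 cells in MEM with 10% FBS, attached overnight at 37 C, were exposed to compound or DMSO for 1 hr at 37 C, 5% CO2. Blue fluorescence was read at 405/460 nm, with triamterene as reference fluorophore.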

[20] = target: Glucocorticoid receptor (Homo sapiens) (UniProt P04150); test: qHTS assay to identify small molecule agonists of the glucocorticoid receptor (GR) signaling pathway (AID 720691; active = well fitted activation curve with a large enough effect in the signal ratio in the repeat runs, not every such curve was filed as active; the % refers to the signal ratio)
Summary of the method: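 A HeLa cervical cancer line expressing GR and a glucocorticoid response element-driven beta-lactamase gene is treated with compounds for 18 h; LiveBLAzer B/G FRET substrate is then applied and fluorescence read.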

[21] = target: Glucocorticoid receptor (Homo sapiens) (UniProt P04150); test: qHTS assay to identify small molecule antagonists of the glucocorticoid receptor (GR) signaling pathway (AID 720692; active = well fitted inhibition curve with a large enough effect in the signal ratio in the repeat runs, not every such curve was filed as active; the % refers to the signal ratio)
Summary of the method: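 GRE-bla HeLa line, dex-stimulated (5 nM final). Compound exposure 18 h, 37 C. Beta-lactamase FRET read after 2 h RT substrate.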

[22] = qHTS assay to identify small molecule antagonists of the glucocorticoid receptor (GR) signaling pathway - cell viability counter screen (AID 720693); also: nearly all actives have a fitted effect of over 55% in size
[23] = qHTS assay for identifying genotoxic compounds that show differential cytotoxicity against isogenic chicken DT40 cell lines with known DNA damage response pathways - wild type cell line (AID 743012); also: potency is read from the fitted curve at half-maximal effect; nearly all actives have a fitted effect of over 60% in size
Summary of the method: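 300 wt DT40 cells/well; cpd (DMSO) pintool-transferred after ~0.5 h at 37 C/5% CO2; 40 h incubation; CellTiter-Glo added, 30 min RT; luminescence read.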

[24] = qHTS assay for identifying genotoxic compounds that show differential cytotoxicity against isogenic chicken DT40 cell lines with known DNA damage response pathways - Rev3 mutant cell line (AID 743014); also: potency is read from the fitted curve at half-maximal effect; nearly all actives have a fitted effect of over 55% in size
[25] = qHTS assay for identifying genotoxic compounds that show differential cytotoxicity against isogenic chicken DT40 cell lines with known DNA damage response pathways - Rad54/Ku70 mutant cell line (AID 743015); also: potency is read from the fitted curve at half-maximal effect; nearly all actives have a fitted effect of over 60% in size
[26] = qHTS assay to identify small molecule antagonists of the thyroid receptor (TR) signaling pathway - cell viability counter screen (AID 743064); also: nearly all actives have a fitted effect of over 50% in size
Summary of the method: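 In-well cytotoxicity read by CellTiter-Fluor (30 min, 37 C) following 23.5 h exposure of GH3 cells bearing a TRE-luciferase sensor. Compounds were added alongside 1 nM (final) T3 to drive TR transactivation.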

[27] = system: thyroid hormone receptor (rat, GH3 cells); test: qHTS assay to identify small molecule agonists of the thyroid receptor (TR) signaling pathway (AID 743066; calls by dose curve)
[28] = target: Estrogen receptor (Homo sapiens) (UniProt P03372); test: qHTS assay to identify small molecule antagonists of the estrogen receptor alpha (ER-alpha) signaling pathway (AID 743069; active = well fitted curve in the direction sought with a large enough effect in the signal ratio in the repeat runs, not every such curve was filed as active; the % refers to the signal ratio)
Summary of the method: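 Beta-lactamase FRET fluorescence is read after 2 hr at room temperature with LiveBLAzer B/G substrate. Before that, ER-alpha-bla HEK293 cells sit 4 hr after plating, then receive compound plus 17beta-estradiol and incubate 18 hr at 37C.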

[29] = qHTS assay to identify small molecule antagonists of the estrogen receptor alpha (ER-alpha) signaling pathway - cell viability counter screen (AID 743074; calls by dose curve;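 also: HEK293 cells carrying ER-alpha-UAS-bla reporter stimulated with 17beta-estradiol; nearly all actives have a fitted effect of over 45% in size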)
[30] = target: Estrogen receptor (Homo sapiens) (UniProt P03372); test: qHTS assay to identify small molecule agonists of the estrogen receptor alpha (ER-alpha) signaling pathway (AID 743075; calls by dose curve;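 also: HEK293 GripTite cells with ER-alpha and UAS-driven beta-lactamase reporter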)
[31] = target: Estrogen receptor (Homo sapiens) (UniProt P03372); test: qHTS assay to identify small molecule agonists of the estrogen receptor alpha (ER-alpha) signaling pathway using the BG1 cell line (AID 743079); also: nearly all actives have a fitted effect of over 20% in size
[32] = qHTS assay to identify small molecule antagonists of the estrogen receptor alpha (ER-alpha) signaling pathway using the BG1 cell line (AID 743080; calls by dose curve;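 also: BG1 cells stimulated with 17beta-estradiol alongside compound; series mostly up to about 70 µM; nearly all actives have a fitted effect of over 25% in size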)
Summary of the method: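 Luciferase inhibition measured with ONE-Glo after 30 min at RT in BG1Luc4E2 cells given test compounds and 17beta-estradiol for 21.5 h at 37 C; CellTiter-Fluor viability read in the same wells beforehand.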

Aromatase (Homo sapiens) = Aromatase (Homo sapiens) (UniProt P11511); test: qHTS assay to identify aromatase inhibitors (AID 743083); also: series mostly up to about 70 µM; nearly all actives have a fitted effect of over 55% in size
[33] = qHTS assay to identify aromatase inhibitors - cell viability counter screen (AID 743084);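 also: cells stimulated with testosterone during compound exposure; nearly all actives have a fitted effect of over 55% in size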
[34] = target: Peroxisome proliferator-activated receptor gamma (Homo sapiens) (UniProt P37231); test: qHTS assay to identify small molecule agonists of the peroxisome proliferator-activated receptor gamma (PPARg) signaling pathway (AID 743094; active = well fitted activation curve with a large enough effect in the signal ratio in the repeat runs, not every such curve was filed as active; the % refers to the signal ratio)
Summary of the method: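 Cell-based bla reporter, HEK293H background, PPARg-driven UAS. Pre-incubation 5 h, 37C, 5% CO2. Compound 17 h, 37C. Substrate 1 h RT; fluorescence.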

Measured: Potency

Chain of Estrogen receptor (Homo sapiens) (P03372 whole entry, looked up): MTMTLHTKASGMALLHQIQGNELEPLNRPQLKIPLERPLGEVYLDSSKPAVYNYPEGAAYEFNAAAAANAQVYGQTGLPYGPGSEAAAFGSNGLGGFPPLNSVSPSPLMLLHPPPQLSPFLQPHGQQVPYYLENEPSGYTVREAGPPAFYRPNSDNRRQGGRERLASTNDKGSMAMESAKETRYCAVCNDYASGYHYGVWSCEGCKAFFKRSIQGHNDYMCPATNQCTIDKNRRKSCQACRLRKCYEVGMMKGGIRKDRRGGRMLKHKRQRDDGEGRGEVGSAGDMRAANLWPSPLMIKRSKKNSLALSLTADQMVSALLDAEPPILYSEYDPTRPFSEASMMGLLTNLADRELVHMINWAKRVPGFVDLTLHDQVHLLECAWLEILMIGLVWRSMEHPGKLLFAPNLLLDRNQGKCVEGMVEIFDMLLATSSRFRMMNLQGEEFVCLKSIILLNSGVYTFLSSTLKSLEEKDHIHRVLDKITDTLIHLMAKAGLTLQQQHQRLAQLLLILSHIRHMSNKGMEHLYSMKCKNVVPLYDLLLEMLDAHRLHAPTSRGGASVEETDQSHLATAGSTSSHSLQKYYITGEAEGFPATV
Chain of Glucocorticoid receptor (Homo sapiens) (P04150 whole entry, looked up): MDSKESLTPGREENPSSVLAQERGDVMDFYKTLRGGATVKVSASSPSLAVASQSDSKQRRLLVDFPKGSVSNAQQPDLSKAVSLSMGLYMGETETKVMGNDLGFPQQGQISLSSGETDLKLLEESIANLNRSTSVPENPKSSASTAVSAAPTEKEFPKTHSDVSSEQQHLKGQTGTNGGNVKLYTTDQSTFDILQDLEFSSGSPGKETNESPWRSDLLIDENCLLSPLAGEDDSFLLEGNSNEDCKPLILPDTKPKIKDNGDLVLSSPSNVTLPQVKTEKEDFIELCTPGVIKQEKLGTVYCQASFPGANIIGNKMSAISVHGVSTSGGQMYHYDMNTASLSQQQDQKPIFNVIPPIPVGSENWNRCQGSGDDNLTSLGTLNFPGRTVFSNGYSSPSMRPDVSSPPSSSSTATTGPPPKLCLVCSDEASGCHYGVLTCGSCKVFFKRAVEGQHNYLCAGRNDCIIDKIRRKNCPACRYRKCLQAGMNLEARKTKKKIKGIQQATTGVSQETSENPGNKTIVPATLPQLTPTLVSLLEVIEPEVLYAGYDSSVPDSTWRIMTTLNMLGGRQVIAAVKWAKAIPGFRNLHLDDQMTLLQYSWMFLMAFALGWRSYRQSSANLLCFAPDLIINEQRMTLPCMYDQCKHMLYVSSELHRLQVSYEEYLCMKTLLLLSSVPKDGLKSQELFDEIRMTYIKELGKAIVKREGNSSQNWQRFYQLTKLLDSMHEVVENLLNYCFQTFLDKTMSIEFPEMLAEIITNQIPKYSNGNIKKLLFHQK
Chain of Acetylcholinesterase (Homo sapiens) (P22303 whole entry, looked up): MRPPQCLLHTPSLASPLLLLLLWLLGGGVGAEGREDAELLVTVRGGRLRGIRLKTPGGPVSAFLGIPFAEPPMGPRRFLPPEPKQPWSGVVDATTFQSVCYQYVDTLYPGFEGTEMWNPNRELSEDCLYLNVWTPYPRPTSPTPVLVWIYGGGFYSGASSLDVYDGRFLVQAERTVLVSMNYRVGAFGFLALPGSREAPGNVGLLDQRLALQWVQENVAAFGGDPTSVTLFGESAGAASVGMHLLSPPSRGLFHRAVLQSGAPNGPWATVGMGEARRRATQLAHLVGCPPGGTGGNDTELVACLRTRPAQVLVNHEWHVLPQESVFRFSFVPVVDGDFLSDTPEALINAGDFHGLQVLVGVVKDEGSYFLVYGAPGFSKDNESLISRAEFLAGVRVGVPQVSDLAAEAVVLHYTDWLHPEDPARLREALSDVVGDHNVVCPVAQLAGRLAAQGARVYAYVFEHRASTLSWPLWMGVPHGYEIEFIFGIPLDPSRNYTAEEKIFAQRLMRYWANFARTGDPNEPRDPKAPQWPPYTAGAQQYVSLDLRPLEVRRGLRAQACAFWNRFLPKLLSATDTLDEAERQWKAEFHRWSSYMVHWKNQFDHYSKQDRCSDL
Chain of Peroxisome proliferator-activated receptor gamma (Homo sapiens) (P37231 whole entry, looked up): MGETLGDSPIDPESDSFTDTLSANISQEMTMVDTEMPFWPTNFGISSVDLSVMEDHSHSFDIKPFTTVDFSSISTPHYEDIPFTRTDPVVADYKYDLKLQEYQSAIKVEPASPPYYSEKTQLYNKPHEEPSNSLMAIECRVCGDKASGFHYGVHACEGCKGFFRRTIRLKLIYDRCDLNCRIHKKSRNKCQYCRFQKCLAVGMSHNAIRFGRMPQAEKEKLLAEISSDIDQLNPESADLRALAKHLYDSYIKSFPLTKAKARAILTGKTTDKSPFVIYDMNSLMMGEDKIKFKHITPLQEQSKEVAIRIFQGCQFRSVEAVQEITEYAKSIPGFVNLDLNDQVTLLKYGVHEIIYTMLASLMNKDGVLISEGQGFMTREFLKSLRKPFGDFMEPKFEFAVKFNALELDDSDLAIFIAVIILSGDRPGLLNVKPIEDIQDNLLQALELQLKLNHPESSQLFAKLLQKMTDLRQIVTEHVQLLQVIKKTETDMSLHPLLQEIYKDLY
Chain of Aromatase (Homo sapiens) (P11511 whole entry, looked up): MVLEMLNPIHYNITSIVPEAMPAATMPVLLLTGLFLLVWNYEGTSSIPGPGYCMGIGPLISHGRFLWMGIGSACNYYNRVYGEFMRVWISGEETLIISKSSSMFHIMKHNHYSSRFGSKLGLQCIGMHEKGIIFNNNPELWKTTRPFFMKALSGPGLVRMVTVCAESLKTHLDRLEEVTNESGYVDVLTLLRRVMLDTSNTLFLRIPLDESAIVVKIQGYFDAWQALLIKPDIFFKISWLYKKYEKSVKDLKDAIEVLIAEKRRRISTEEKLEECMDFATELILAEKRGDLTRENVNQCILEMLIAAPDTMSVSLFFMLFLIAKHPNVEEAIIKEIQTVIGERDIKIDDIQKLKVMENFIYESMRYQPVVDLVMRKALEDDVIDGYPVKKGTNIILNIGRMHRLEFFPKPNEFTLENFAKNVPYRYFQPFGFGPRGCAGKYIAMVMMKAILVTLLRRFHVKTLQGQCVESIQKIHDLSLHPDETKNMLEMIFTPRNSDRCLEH

COc1cc2c(N3CCN(C(=O)Nc4ccc(OC(C)C)cc4)CC3)ncnc2cc1OCCCN1CCCCC1
inactive: [1]

[Cu+]
inactive: [2]

CCC(=O)O[C@H]1[C@@H](N2CCCCC2)C[C@H]2[C@@H]3CC[C@H]4C[C@H](OC(C)=O)[C@@H](N5CCCCC5)C[C@]4(C)[C@H]3CC[C@@]21C
active: [23] 2.37 µM | [24] 3.35 µM | [25] 3.76 µM
not listed: [1] | [2]
inactive: all other assays above
